The source of these data is PubChem BioAssay.

The nature of assay [1]: polyglutamine-triggered caspase-3 activation inhibitors, cell-based (AID 1583). The following applies: polyglutamine-induced caspase-3 activation, cell assay; stronger effect = higher value;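 tested at 10 µM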.
The nature of assay [2]: suppressors of polyQ aggregation in yeast, 75Q-TubU reporter (AID 1593). The following applies: Yeast 75Q polyglutamine aggregation reporter.
Assay [3] can be described thus: rescue of polyQ-huntingtin neuronal dysfunction in worms, whole organism, C. elegans mechanosensory neurons, N-terminal huntingtin (AID 1599). The following applies: touch response, stronger effect = higher value.
Assay [4] is described as follows: inhibitors of mitochondrial cytochrome c release, biochemical, purified mitochondria (AID 1603).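 Also: mouse liver mitochondria challenged with calcium chloride; signal normalized to the plate average as 100%.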 The following applies: stronger effect = lower value.
Assay [5] in a line: inhibitors of polyQ protein aggregation (AID 1604). To be noted: polyglutamine-induced protein aggregation inhibition assay; stronger effect = higher value; tested at 2.5 µM.
Assay [6] can be described thus: enhancers of glutamate uptake in motor neurons, MN-1 cell line (AID 1612).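 Also: tested at 1 µM final; 0% = mean of DMSO vehicle wells on each plate; positive means more glutamate uptake than control and negative means less.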 To be noted: MN-1 motor neuron cells, stronger effect = higher value.
The nature of assay [7]: reducers of polyQ inclusions in PC12 cells, cell-based, NGF-treated PC12, GFPQ80 (AID 1614).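 Also: lower means fewer inclusions and 0 means no inclusions at all.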 To be noted: PC12 NGF-treated GFP-polyQ80 inclusion reduction.
Assay [8] can be described thus: suppressors of polyglutamine aggregation in yeast, 75Q-TubH (AID 1616). The following applies: S. cerevisiae 75Q-TubH polyglutamine aggregation suppression; stronger effect = higher value.
Assay [9] can be described thus: liver-stage malaria parasite growth inhibition, primary screen, cell-based, HepG2, luciferase luminescence, HepG2 viability (AID 624349).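 Also: 100% = mean of DMSO negative control wells on the same plate.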 To be noted: P. berghei liver stage in HepG2, luciferase luminescence, concentration not given here; parasite load remaining: stronger effect = lower value; viability: measured here: HepG2 viability without parasites.
The nature of assay [10]: differential killing of epithelial or mesenchymal cells, primary screen, imaging, PC-3E GFP, TEM4-18 mCherry, co-culture (AID 1345086;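 active = compounds killing one labelled cell type while sparing the other, by normalised counts and ratio limits, not self-fluorescent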;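 as to all read-outs here: cells exposed to compound for 72 h before imaging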;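 as to red/green cell ratio (normalised): normalised mesenchymal count divided by normalised epithelial count so high means epithelial killing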). The following applies: imaging cell counts, at 1 µM; for red/green cell ratio (normalised): actives lie on both sides, counts scaled to control wells, 1 = unselective.
Assay [11] can be described thus: sensitizers of A549 cells to miR-34 induction, primary screen, imaging, A549 dox-inducible miR-34, nuclei and caspase counts (AID 1347080;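 active = compounds whose cell count with miR-34 switched on is under 0.7 times the count with it off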). To be noted: A549 miR-34 inducible, Hoechst nuclei count, 48 h.
[12] abbreviates: measured here: epithelial PC-3E GFP cell survival.
Where [13] appears, read: measured here: mesenchymal TEM4-18 mCherry cell survival.
[14] abbreviates: stronger effect = lower value, cell number ratio, induced over uninduced.
Setting [15] is: measured here: relative caspase fold change +Dox/-Dox.
The mark [16] stands for this setting: measured here: total cells with miR-34 induction, stronger effect = lower value.
Where [17] appears, read: measured here: total cells without miR-34 induction.

Values joined by “and” are separate entries in the source; they are usually repeats but may differ in a detail not shown here. Equal entries are not always repeated. For some of these results: Measured potencies and affinities stand elsewhere. Active and inactive are the calls of the source. Rule as the data show it, unless noted: active = parasite load remaining mostly below about 12% (no sharp cut-off); inactive = mostly above about 10%.

Consider `CC(=O)OCC(=O)[C@H]1CCC2C3CCC4=CC(=O)CC[C@]4(C)C3CC[C@@]21C` (stereo not given in full), for which the inhibition in assay [1] was -3.1%. The score in [2] stood at 0.92. The rescue above control in assay [3] was -2.35. In assay [4], the cytochrome c release ratio turned out to be 1.07. Besides, in assay [5], the inhibition of aggregation stood at 63.5%. Also, the glutamate uptake change in assay [6] was found to be 23%. Besides, the inclusion score in assay [7] amounted to 2.5. This compound also returned an aggregation suppression score in assay [8] of 0.669. Also, the parasite load remaining in assay [9] was 44.3% (inactive). This compound also had a viability in [9] of 97.7%. Further, in assay [10], the red/green cell ratio (normalised) is 1.09 (inactive). The normalised cell number in assay [10] (setting [12]) is 1.34; in [10] (setting [13]), 1.47. Moreover, the results for the fold change in assay [11] (setting [14]) and in assay [11] (setting [15]) were 0.848 (inactive) and 2.3, respectively. Also, the cell count came out at 9410 in [11] (setting [16]) and 11100 in assay [11] (setting [17]).
With `CC(=O)[C@H]1CCC2C3C[C@H](C)C4=CC(=O)CC[C@]4(C)C3[C@@H](O)C[C@@]21C` (stereo not given in full), in [1], the inhibition was -9.54%. The compound also had a score in assay [2] of 0.84. This compound also gave a rescue above control in assay [3] of 5.72. Further, the cytochrome c release ratio in [4] worked out at 0.58. Besides, the inhibition of aggregation in assay [5] was 53.9%. In assay [6], the glutamate uptake change came to 24.3%. The aggregation suppression score in [8] turned out to be 0.683. For the same compound, the parasite load remaining in [9] is 75.8% (inactive) and 64.6% (inactive). The viability in assay [9] was 70.5% and 91.2%. Besides, the red/green cell ratio (normalised) in assay [10] was 1.01 (inactive). The normalised cell number in assay [10] (setting [12]) was determined as 1.12; in assay [10] (setting [13]) it was 1.13. Moreover, the fold change in assay [11] (setting [14]) is 0.946 (inactive); in assay [11] (setting [15]), 2.37. Moreover, the cell count worked out at 8730 in [11] (setting [16]) and 9220 in assay [11] (setting [17]).
Take `C[C@]12CCC(=O)C=C1CCC1C2[C@@H](O)C[C@@]2(C)C1CC[C@]2(O)C(=O)CO` (stereo not given in full): in assay [1], the inhibition was 5.24%. Besides, in assay [2], the score is 1.39. In addition, the rescue above control in [3] is -4.34. In addition, in assay [4], the cytochrome c release ratio was determined as 1.36. The compound further yielded an inhibition of aggregation in [5] of 63.4%. Moreover, the glutamate uptake change in assay [6] came out at 10.6%. Also, the inclusion score in assay [7] was 2. This compound yielded an aggregation suppression score in assay [8] of 1.61. In assay [9], the parasite load remaining is 94% (inactive). Moreover, the viability in assay [9] worked out at 99.2%. The red/green cell ratio (normalised) in assay [10] was 1.04 (inactive). Also, the normalised cell number in assay [10] (setting [12]) is 1.28; in [10] (setting [13]), 1.34. The fold change was 0.949 (inactive) in assay [11] (setting [14]) and 3.13 in assay [11] (setting [15]). The cell count in assay [11] (setting [16]) was 7100; in assay [11] (setting [17]) it was 7490.
As to `CN1CCN(CCC=C2c3ccccc3Sc3ccc(S(=O)(=O)N(C)C)cc32)CC1`, the inhibition in assay [1] was 35.1%. The same compound had a score in assay [2] of 0.75. In assay [3], this compound registered a rescue above control of 18.8. Moreover, the cytochrome c release ratio in [4] was determined as 2.01. This compound displayed an inhibition of aggregation in assay [5] of 76%. In [6], the glutamate uptake change was -21.1%. Further, the aggregation suppression score in [8] came to 0.481. Besides, the parasite load remaining in assay [9] was 192% (inactive) and 47.1% (inactive). Moreover, the viability in [9] is 71.3% and 85.4%. The red/green cell ratio (normalised) in assay [10] is 1.07 (inactive). In addition, the values for the normalised cell number in assay [10] (setting [12]) and in [10] (setting [13]) were 0.83 and 0.89, respectively. Moreover, the results for the fold change in [11] (setting [14]) and in assay [11] (setting [15]) were 0.878 (inactive) and 3.25, respectively. The results for the cell count in [11] (setting [16]) and in [11] (setting [17]) were 9700 and 11100, respectively.
Turning to `C[C@]12C=CC(=O)C=C1CCC1C3C[C@@H](O)[C@](O)(C(=O)CO)[C@@]3(C)C[C@H](O)[C@@]12F` (stereo not given in full), the inhibition in [1] is -13.4%. In addition, the score in assay [2] is 1.07. For the same compound, the rescue above control in assay [3] is -12.1. In addition, the cytochrome c release ratio in [4] stood at 1.15. Also, the inhibition of aggregation in [5] worked out at 48.1%. Moreover, the glutamate uptake change in assay [6] is -1.32%. In assay [7], this compound showed an inclusion score of 2. The aggregation suppression score in [8] amounted to 1.12. The parasite load remaining in assay [9] is 233% (inactive) and 58.4% (inactive). Moreover, in assay [9], the viability is 72.6% and 84.9%. Further, the red/green cell ratio (normalised) in assay [10] was 1.46 (inactive). The normalised cell number in assay [10] (setting [12]) amounted to 0.85; in assay [10] (setting [13]) it was 1.24. Further, the fold change in assay [11] (setting [14]) was 0.829 (inactive); in assay [11] (setting [15]), 2.83. Besides, the cell count in assay [11] (setting [16]) is 6430; in assay [11] (setting [17]) it was 7760.
For `CC(=O)O[C@]1(C(C)=O)CCC2C3C=C(Cl)C4=CC(=O)[C@@H]5C[C@@H]5[C@]4(C)C3CC[C@@]21C` (stereo not given in full), the inhibition in assay [1] was found to be 22.9%. For the same compound, in [2], the score stood at 0.66. Moreover, the rescue above control in assay [3] is -6.61. In addition, in assay [4], the cytochrome c release ratio came to 1.14. Besides, the inhibition of aggregation in assay [5] was found to be 61%. Moreover, in assay [6], the glutamate uptake change was found to be 14.6%. In [7], this compound gave an inclusion score of 1. The same compound came in with an aggregation suppression score in [8] of 0.413. In addition, the parasite load remaining in assay [9] was 90.2% (inactive) and 39.4% (inactive). For the same compound, the viability in assay [9] is 70.9% and 86.5%. The red/green cell ratio (normalised) in assay [10] was 0.81 (inactive). In addition, the normalised cell number in assay [10] (setting [12]) stood at 1.12; in assay [10] (setting [13]) it was 0.91. For the same compound, the fold change was 0.907 (inactive) in assay [11] (setting [14]) and 1.85 in [11] (setting [15]). In addition, the cell count in [11] (setting [16]) came out at 11200; in assay [11] (setting [17]), 12400.
